Screen size: about 69,000 compounds; about 8,600 (12%) showed an effect of 50% or more. The list comes from a sample in which strong results are over-represented; it also holds similar structures and randomly drawn compounds.
Each compound was assayed on Plasmodium berghei (assay: Screen against P. berghei liver stage (PbLuc), transformed with Luciferase, at 10uM). Details: tested at 10 uM.
Format: functional, HepG2

In order of falling INHIBITION:
1. Cc1ccc(N2CCO[C@H]3CN(Cc4cccs4)C[C@H]32)nn1  88.2%
2. COc1ccc2c(c1)OCC(CNC1CCc3nc(C)nn3C1)=C2 (configuration not stated)  85.2%
3. Cc1nc(CCN)cc(N2CCC(O)(c3ccc(Cl)cc3)CC2)n1  80.8%
4. CCc1nc(CN2CCN(C(=O)c3cc(C)nn3C)CC2)cs1  76.9%
5. CCc1nc(CN2CCCN(C(=O)CCc3ccco3)CC2)cs1  73.1%
6. Cc1nc(CN2CCC23CCN(C(=O)c2ccco2)CC3)cs1  60.2%
7. COc1ccc(-c2nc(CNC3CCc4nc(C)nn4C3)no2)cc1 (configuration not stated)  56.6%
8. CN(C)c1cc2c(nn1)CCN(C(=O)C1Cc3ccccc3O1)C2 (configuration not stated)  56.4%
9. CCc1nc(CN2CCCN(C(=O)Cc3cccs3)CC2)cs1  55.1%
10. CCc1nc(CN2CCCN(C(=O)COCC3CC3)CC2)cs1  54.3%
11. CCc1nc(CN2CCCN(C(=O)c3ccco3)CC2)cs1  53.9%
12. Cc1ccc(N2CCO[C@H]3CN(C(=O)c4cccc(C)n4)C[C@H]32)nn1  53%
13. Cc1ccc(N2C[C@@H]3CN(C(=O)c4ccccc4)CCO[C@@H]3C2)nn1  51.2%
14. Cc1ccc(N2CCO[C@H]3CN(Cc4ccccn4)C[C@H]32)nn1  50.9%
15. Cc1nc(CCN)cc(N2CCCN(C(=O)c3ccco3)CC2)n1  50.3%
16. O=C(c1ccccc1)N1CCO[C@@H]2CN(c3ncccn3)C[C@@H]2C1  48.2%
17. Cc1nc(CN2CCCN(C(=O)COCC3CC3)CC2)cs1  43.2%
18. Cc1nc(CN2CCN(C(=O)CCc3ccco3)CC2)cs1  42.9%
19. Cc1nnc(C(NS(=O)(=O)c2cc(C)c(F)cc2F)C(C)C)[nH]1 (configuration not stated)  38.9%
20. COc1ccc(C(=O)N2CCN(c3cc(CCN)nc(C)n3)CC2)cc1  38.5%
21. CN(C)CC(=O)Nc1ccc(C(=O)N(C)CCc2cn[nH]c2)cc1  38.2%
22. c1ccc(CN2C[C@@H]3OCCN(c4ncccn4)[C@@H]3C2)nc1  38.1%
23. N#Cc1ccc(CN(CCF)Cc2cccc(F)c2)cc1  37.9%
24. O=C(c1ccccc1)N1CCO[C@@H]2CN(c3cnccn3)C[C@@H]2C1  37.9%
25. CC(C)NC(=O)N1CCN(c2ccc(Cl)nn2)C(=O)C1  37.5%
26. CCc1nc2n(n1)CC(NCC1=Cc3ccc(OC)cc3OC1)CC2 (configuration not stated)  32.3%
27. O=C(CN1CC(c2nc(-c3cccs3)no2)C1)NCC1CCCO1 (configuration not stated)  32.1%
28. CCc1nc2n(n1)CC(NCc1noc(-c3ccc(C)cc3)n1)CC2 (configuration not stated)  31.9%
29. CNC(=O)[C@H]1C[C@@H]2CN(Cc3csc(C)n3)C[C@@H]2N1S(C)(=O)=O  28.5%
30. Cc1nc(CN2CCC23CCN(Cc2ccoc2)CC3)cs1  26.7%
31. Cc1ccc(N2CCO[C@H]3CN(Cc4nccs4)C[C@H]32)nn1  25.2%
32. Cc1cc(C(=O)NCC(c2ccsc2)N(C)C)no1 (configuration not stated)  24%
33. CC(C)(C)C(=O)NCCC(=O)NCCc1ccn(-c2ccccc2)n1  23.4%
34. Cc1ccc(N2CCO[C@H]3CN(Cc4ccncc4)C[C@H]32)nn1  22.7%
35. CN(C)c1cc2c(nn1)CCN(C(=O)C1COc3ccccc3C1)C2 (configuration not stated)  20.2%
36. Cc1cccc(-c2nc(CNC3CCc4nc(C)nn4C3)no2)c1 (configuration not stated)  19.6%
37. CCc1noc(CN2CCN(c3nccs3)CC2)n1  19.5%
38. Cc1cccc(C(=O)N2C[C@@H]3OCCN(C(C)C)[C@@H]3C2)n1  18.8%
39. CCNc1cc2c(nn1)CCN(C(=O)C1Cc3ccccc3O1)C2 (configuration not stated)  18.6%
40. Cc1cccc(C(=O)N2C[C@@H]3OCCN(c4ncccn4)[C@@H]3C2)n1  16.6%
41. Cc1ncc(C(=O)N2CCCC(C(=O)CCc3ccccc3)C2)s1 (configuration not stated)  16.3%
42. CNC(=O)Cn1ccc2ccc(NC(=O)NC(C)C(C)C)cc21 (configuration not stated)  15.5%
43. COCCOc1ncccc1C(=O)N1CCCC1Cn1cc(C)cn1 (configuration not stated)  15.5%
44. Cc1nc(CN2CCCN(C(=O)CCc3ccco3)CC2)cs1  12.7%
45. Cc1nc(CN2CCC23CCN(C(=O)c2ccncc2)CC3)cs1  12.7%
46. C[S+]([O-])c1cccc(NC(=O)N[C@H](CCO)c2ccccc2)c1 (some centres not stated)  11.5%
47. CCn1ncc2c1C(COC)CN(S(=O)(=O)N(C)C)C2 (configuration not stated)  10%
48. Cc1nc(N2CCN(C(=O)c3ccco3)CC2)c2c(n1)c(C)nn2C  7.66%
49. Cc1nc(CCN)cc(N2CCC(O)(c3ccccc3)C2)n1 (configuration not stated)  7.1%
50. CCN(C(=O)Cn1cc(Cl)cn1)c1ccccc1  4.81%
51. Cc1nc(CN)cc(N2CCC(O)(c3ccc(Cl)cc3)CC2)n1  3.82%
52. NC(=O)NC(CC(=O)N1CCc2sccc2C1)c1ccccc1F (configuration not stated)  3.3%
53. CCCOCC(=O)N1CCCN(Cc2csc(CC)n2)CC1  1.75%
54. COCCN1CCN(S(C)(=O)=O)Cc2cccnc21  -0.284%
55. O=C(c1ncccn1)N1CC[C@H]2OCC[C@@]2(COc2ccccn2)C1  -1.15%
56. CNC(=O)Cc1n[nH]c(-c2cncc(Br)c2)n1  -6.61%
57. CCc1ccc(C(=O)N2CCCN(Cc3csc(CC)n3)CC2)o1  -7.25%
58. CCc1noc(CN2CCN(C(=O)N(CC)CC)CC2)n1  -7.31%
59. Cc1ccc(N2CCO[C@H]3CN(Cc4cccnc4)C[C@H]32)nn1  -12%
60. CCc1nc(CN2CCCN(C(=O)CC(F)(F)F)CC2)cs1  -19.4%
61. OC(CN1CCN(Cc2ccccc2)CC1)C1CC1 (configuration not stated)  -20.5%
62. c1ccc(-c2cnc3n2CCNC32CCNCC2)cc1  -30.1%
63. CCn1cc(S(=O)(=O)Nc2nc3c(s2)CCCC3)cn1  -35.4%
64. CNC(=O)CN1CCCC12CCN(C(=O)c1ccccc1F)CC2  -35.6%
65. CCc1nc(CN2CCN(C(=O)c3cc(C)no3)CC2)cs1  -35.7%
66. CN(C)[C@@H]1CCN(c2ncc(F)cn2)[C@H]1Cc1ccncc1  -42.9%
67. COc1cc(CNC2CCc3nc(C)nn3C2)cc2c1OCO2 (configuration not stated)  -43.6%
68. Cc1ncsc1CCN(C)C(=O)CCc1nc2cccnc2n1C  -51%
69. CCc1nc(CN2CCCN(C(=O)COC)CC2)cs1  -61.4%
70. CCc1nc(CN2CCCN(C(=O)c3cccn3C)CC2)cs1  -69.6%
71. N#Cc1cccc(OCc2ccoc2C(=O)N2CCCCC2)c1  -105%
72. CCc1nc(CN2CCCN(C(=O)c3ccccc3)CC2)cs1  -155%
